Tau fibril ThT = inhibitors of human tau fibril formation, thioflavin T binding. P10636. Potency, µM (titrated, usually from 57.4 µM), for the others: at the top dose activity, negative = inhibition, hits mostly inhibitors. AID 1460. recombinant tau K18 P301L, heparin-induced fibrillization, ThT fluorescence. actives 2.1% (n = 270,000); also: potency is read from the fitted curve at half-maximal effect; % is scaled to controls: 0 for no effect and ±100 for the full control effect; nearly all actives have a fitted effect of over 55% in size
Target sequence (P10636 561-689 P618L limits assumed): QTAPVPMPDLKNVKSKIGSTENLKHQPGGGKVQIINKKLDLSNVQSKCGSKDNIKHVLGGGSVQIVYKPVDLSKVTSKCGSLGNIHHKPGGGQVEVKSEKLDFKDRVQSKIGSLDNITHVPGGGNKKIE
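Tau K18 P301L fragment (15 uM unlabeled plus 0.24 uM Alexa 594-labeled) in 100 mM sodium acetate pH 7 with compound, fibrillization induced by 20 uM heparin for 6 hr at 37 C. Thioflavin T (30 uM) added, fluorescence read after 1 hr (ex 450, em 510 nm).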
TR SRC2 fluor cs = Texas Red fluorescence interference in TRb-SRC2 counter-screen | TRb/SRC2 Texas Red total fluorescence interference | Potency, µM (top dose mostly 106 µM), without a hit: top-dose fluorescence change, negative = quenching | actives 0.29% (n = 280,000) | AID 1479; active = well fitted curve in either direction with a large enough effect; inconclusive = small, poorly fitted or top-dose-only effect; also: potency is read from the fitted curve at half-maximal effect; % is scaled to controls: 0 for no effect and ±100 for the full control effect
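Human TRβ ligand-binding domain (0.6 uM) and Texas Red SRC2 peptide (20 nM) in Tris buffer with 1 uM T3 and 5% DMSO were incubated with pinned compound for 5 hr at ambient temperature. Total fluorescence was computed as S + 2P (555/632 nm).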
Tau fibril FP = tau fibrillization inhibition (FP) | K18 P301L tau heparin fibrillization, Alexa594 FP, 6 h | actives 0.39% (n = 280,000) | Potency, µM (series often up to 57.7 µM), without a hit: at the highest dose activity, negative = inhibition, usual class: inhibitors | P10636; also: potency is read from the fitted curve at half-maximal effect; % is scaled to controls: 0 for no effect and ±100 for the full control effect; nearly all actives have a fitted effect of over 55% in size
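Recombinant K18 P301L […], labeled with Alexa 594 at 0.24 uM over 15 uM unlabeled; heparin inducer 20 uM final; 37 C, 6 hr; FP endpoint.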
Tau fluor cs = counter-screen for tau fibril formation inhibitors; Potency, µM (doses to about 57.7 µM), inactives show at the highest dose activity change, negative = decrease; tau K18 P301L Alexa594 fluorescence, heparin fibrillization; actives 0.93% (n = 280,000); also: potency is read from the fitted curve at half-maximal effect; % is scaled to controls: 0 for no effect and ±100 for the full control effect; nearly all actives have a fitted effect of over 55% in size
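Human K18 P301L tau (15 uM unlabeled plus 0.24 uM Alexa 594-labeled, final) in 100 mM sodium acetate pH 7 was mixed with compound and 20 uM heparin and incubated 6 hr at 37 C.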
TRb SRC2 PPI = disrupts binding of human TR beta to SRC2 | P10828 | TRbeta-SRC2 peptide binding, fluorescence polarization; receptor liganded with 1 µM T3 | Potency, µM (titrated, usually from 106 µM), inactives show at the highest dose activity change, negative = inhibition, most hits filed as inhibitors | actives 0.065% (n = 280,000) | AID 1469;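 also: potency is read from the fitted curve at half-maximal effect; plate controls were bound peptide for no effect and peptide without receptor for full effect; nearly all actives have a fitted effect of over 50% in size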
Target sequence (P10828 whole entry, looked up): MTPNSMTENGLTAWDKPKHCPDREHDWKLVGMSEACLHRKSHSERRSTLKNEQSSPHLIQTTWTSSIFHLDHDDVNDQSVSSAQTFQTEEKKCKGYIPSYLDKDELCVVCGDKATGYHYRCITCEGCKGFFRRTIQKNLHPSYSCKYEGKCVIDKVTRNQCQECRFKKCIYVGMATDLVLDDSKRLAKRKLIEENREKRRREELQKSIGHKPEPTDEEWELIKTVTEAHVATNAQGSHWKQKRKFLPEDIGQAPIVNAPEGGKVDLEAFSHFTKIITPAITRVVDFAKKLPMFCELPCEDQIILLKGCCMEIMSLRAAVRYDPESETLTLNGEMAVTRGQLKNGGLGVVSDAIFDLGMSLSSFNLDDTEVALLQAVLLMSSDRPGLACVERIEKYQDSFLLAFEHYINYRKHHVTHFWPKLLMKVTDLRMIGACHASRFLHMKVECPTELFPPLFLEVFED
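Compounds were added to 0.6 uM TRb ligand-binding domain and 20 nM Texas Red-labeled SRC2 peptide in Tris buffer containing 1 uM T3, incubated 5 hr at ambient temperature, then read by fluorescence polarization.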
Tau TEM fibril = Inhibits human tau fibrillization. actives 70% (n = 45). recombinant tau K18 P301L fibrillization, TEM grading; active compounds read high. fibril grade (0 = clumped fibrils, 4 = only tiny pieces) (concentration not given with the values). shares compounds with Tau fibril ThT;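 active = compounds whose electron micrographs showed tau fibrils broken into shorter filaments or fragments, graded high on fibril breakup; inconclusive = micrographs gave an unclear fibril picture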
tau fibril sed = reduces sedimented tau K18 P301L aggregates. recombinant tau K18 P301L (four-repeat tau fragment), sedimentation SDS-PAGE densitometry. AID 1720. inhibition, % at 100 µM. actives 50% (n = 110). shares compounds with Tau fibril ThT; in the data active = inhibition above about 40%; inconclusive = no clear call, values can overlap the other calls; inactive = below about 18%
Numbers without * were called inactive. Sampled rows, rich in hits. Any-hit rate of the full collection: about 3%. Unless noted, calls follow the shape of the dose curve; as a rule, active = well fitted curve in the direction sought with a large enough effect; inconclusive = small, poorly fitted or top-dose-only effect, or another doubt; inactive = no such curve, though single readings can be large; an effect the other way counts as inactive or inconclusive.

`COc1cccc(Cn2c(=O)cc(C)c3c(C)nn(-c4ccc(C)cc4)c32)c1` gave Tau fibril ThT -3.7%, TR SRC2 fluor cs 0.6%, Tau fibril FP -6.8%, Tau fluor cs -11.8% and TRb SRC2 PPI 13.1%.
For O=C(O)CC1S/C(=N/N=C/c2ccc(-c3ccccc3[N+](=O)[O-])o2)NC1=O (stereo not given) the results were Tau fibril ThT 2.24µM*, TR SRC2 fluor cs -0.7%, Tau fibril FP inconclusive, Tau fluor cs -29.9%, TRb SRC2 PPI inconclusive, Tau TEM fibril 4* and tau fibril sed 58.0*.
Screening COc1cccc(-c2cc(C(F)(F)F)nc(-n3cccn3)n2)c1 returned Tau fibril ThT inconclusive, TR SRC2 fluor cs 0.3%, Tau fibril FP -7.4%, Tau fluor cs -18.1% and TRb SRC2 PPI 8.8%.
For Cc1ccc(C(=O)Nc2nc(=O)n(C(=O)C3CC3)s2)cc1 the results were Tau fibril ThT 8.91µM*, TR SRC2 fluor cs -3.1%, Tau fibril FP inconclusive, Tau fluor cs -22.5%, TRb SRC2 PPI -14.3%, Tau TEM fibril inconclusive and tau fibril sed 49.0*.
COc1ccc2oc(-c3ccc(NC(=O)c4ccc(N5CCOCC5)c([N+](=O)[O-])c4)cc3)nc2c1 was read as Tau fibril ThT 2.82µM*, TR SRC2 fluor cs -2.5%, Tau fibril FP -5.7%, Tau fluor cs -18.6%, TRb SRC2 PPI -3.6%, Tau TEM fibril 0 and tau fibril sed 12.0.
Screening COc1ccc(Nc2nc(-c3sc(NC(C)=O)nc3C)cs2)cc1 returned Tau fibril ThT 12.6µM*, TR SRC2 fluor cs 0.3%, Tau fibril FP 4.3%, Tau fluor cs inconclusive, TRb SRC2 PPI 3.3%, Tau TEM fibril 3* and tau fibril sed 42.0*.
`Cc1ccc(-c2ccc(/C=N/N=C3/NC(=O)C(CC(=O)O)S3)o2)c([N+](=O)[O-])c1` (stereo not given) gave Tau fibril ThT 10µM*, TR SRC2 fluor cs -3.5%, Tau fibril FP inconclusive, Tau fluor cs -23.4%, TRb SRC2 PPI -1.1%, Tau TEM fibril inconclusive and tau fibril sed inconclusive.
CC(/C=C1\SC(=O)N(CC(=O)Nc2ccc(O)cc2)C1=O)=C\c1ccccc1 was read as Tau fibril ThT 5.8%, TR SRC2 fluor cs -0.8%, Tau fibril FP -8.2%, Tau fluor cs -5.3% and TRb SRC2 PPI -14.4%.
`O=C(Nc1sc2c(c1C(=O)Nc1ccccc1Cl)CCCC2)c1ccccc1F` gave Tau fibril ThT -5.9%, TR SRC2 fluor cs -2.5%, Tau fibril FP -11.0%, Tau fluor cs -17.2% and TRb SRC2 PPI 7.5%.
`COc1ccc(CCNC(=O)Cn2c(=O)c3cccn3c3ccc(F)cc32)cc1OC` gave Tau fibril ThT inconclusive, TR SRC2 fluor cs 8.8%, Tau fibril FP 2.5%, Tau fluor cs -24.1% and TRb SRC2 PPI 4.6%.
Screening COc1ccc(Cn2c(C(=O)O)c(CNCCc3cccs3)c3ccc(C)cc32)cc1 returned Tau fibril ThT -0.9%, TR SRC2 fluor cs 0.3%, Tau fibril FP 10.9%, Tau fluor cs -12.3% and TRb SRC2 PPI -0.9%.
Screening Cc1ccc(N(C)S(=O)(=O)c2nnc(NC(=O)C3CCCCC3)s2)cc1 returned Tau fibril ThT 4.4%, TR SRC2 fluor cs 4.7%, Tau fibril FP inconclusive, Tau fluor cs -3.5%, TRb SRC2 PPI -1.5% and tau fibril sed 12.0.
Screening Cc1cccc(N2CCN(C(=O)c3c4c(nc5ccccc35)C(=O)N(C3CCCCC3)C4)CC2)c1C returned Tau fibril ThT inconclusive, TR SRC2 fluor cs 3.0%, Tau fibril FP -6.1%, Tau fluor cs -1.9% and TRb SRC2 PPI -3.8%.
Screening CC(C)C(=O)Nc1cc(S(=O)(=O)Nc2ccc(Cl)cc2)ccc1Cl returned Tau fibril ThT -3.0%, TR SRC2 fluor cs -3.1%, Tau fibril FP -12.2%, Tau fluor cs -27.2% and TRb SRC2 PPI 1.2%.

High-throughput results (PubChem)
